Measured values taken from PubChem BioAssay (EPA / NIEHS).
The source made the active and inactive calls. The calls were made as follows: active = hit-call score of the fitted dose curve at least 0.9, where 1 is the maximum; inactive = score below 0.9.

Legend:
Settings in all cases: mRNA level, 48 h; actives raise or lower the signal
[1] = read-out: Protein phosphatase 2A (PPP2R4), PTPA (gene 5524); assay: LTEA_HepaRG_PPP2R4: Life Technologies and Expression Analysis (LTEA) Assay for Protein phosphatase 2A (PPP2R4) using HepaRG (AID 2283522)
How it was run: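 Using HepaRG cultures maintained in 0.5% DMSO, chemicals are tested 48 h at up to 100 uM in duplicate. Induction or suppression of PPP2R4 mRNA, measured by qRT-PCR, is fitted bidirectionally against the vehicle baseline.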

[2] = read-out: Phosphatase and tensin (PTEN), PTEN (gene 5728); assay: LTEA_HepaRG_PTEN: Life Technologies and Expression Analysis (LTEA) Assay for Phosphatase and tensin (PTEN) using HepaRG (AID 2283523)
How it was run: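 Read-out: TaqMan qRT-PCR of PTEN transcript, normalized to three housekeeping genes, fitted in both directions against 0.5% DMSO. Differentiated human HepaRG cultures received chemicals for 48 h, eight-point half-log series topping at 100 uM.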

[3] = read-out: solute carrier (SLC22A1), SLC22A1 (gene 6580); assay: LTEA_HepaRG_SLC22A1: Life Technologies and Expression Analysis (LTEA) Assay for solute carrier (SLC22A1) using HepaRG (AID 2283524)
How it was run: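 Transcript level of SLC22A1 quantified by qRT-PCR (normalized to three housekeeping genes) after 48 h chemical exposure of HepaRG cells, eight concentrations up to 100 µM, half-log steps, 0.5% DMSO vehicle. Gain or loss relative to DMSO fitted bidirectionally.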

[4] = read-out: Pyruvate Dehydrogenase Kinase 4 (PDK4), PDK4 (gene 5166); assay: LTEA_HepaRG_PDK4: Life Technologies and Expression Analysis (LTEA) Assay for Pyruvate Dehydrogenase Kinase 4 (PDK4) using HepaRG (AID 2283525)
How it was run: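 Readout is qRT-PCR of PDK4 transcript, normalized to three housekeeping genes, with bidirectional fitting against 0.5% DMSO vehicle. Differentiated HepaRG cells were treated 48 h in serum-free induction medium, duplicate wells, eight-point half-log series topping at 100 uM.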

[5] = read-out: NAD(P)H dehydrogenase [quinone] 1 (NQO1), NQO1 (gene 1728); assay: LTEA_HepaRG_NQO1: Life Technologies and Expression Analysis (LTEA) Assay for NAD(P)H dehydrogenase [quinone] 1 (NQO1) using HepaRG (AID 2283526)
How it was run: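 In this assay, gene expression is read by qRT-PCR after 48 h exposure of HepaRG cells to eight concentrations (max 100 uM, half-log) in 0.5% DMSO. Each chemical runs in duplicate, and activity is scored relative to vehicle.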

[6] = read-out: Nuclear factor erythroid 2-related factor 2 (Homo sapiens) (UniProt Q16236); assay: LTEA_HepaRG_NFE2L2: Life Technologies and Expression Analysis (LTEA) Assay for Nuclear factor erythroid 2-related factor 2 (NFE2L2) Transcription Factor using HepaRG (AID 2283527);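 also: TaqMan qRT-PCR transcript level normalised to ACTB GAPDH and POLR2A housekeeping genes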
How it was run: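 NFE2L2 transcript level was read by qRT-PCR (housekeeping ACTB/GAPDH/POLR2A normalisation) after 48 h chemical treatment of HepaRG in serum-free induction medium. Duplicate 8-point half-log curves, top 100 uM, 0.5% DMSO vehicle; up- or down-regulation fitted against vehicle.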

[7] = read-out: succinate dehydrogenase complex iron sulfur subunit B (SDHB), SDHB (gene 6390); assay: LTEA_HepaRG_SDHB: Life Technologies and Expression Analysis (LTEA) Assay for succinate dehydrogenase complex iron sulfur subunit B (SDHB) using HepaRG (AID 2283528)
How it was run: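 HepaRG cells (~100,000/well, plated 48 h) exposed in duplicate for 48 h in serum-free induction medium to 8-point half-log series from 100 uM in 0.5% DMSO; mRNA by qRT-PCR normalised to ACTB, GAPDH, POLR2A; bidirectional fit versus DMSO.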

[8] = read-out: Signal transducer and activator of transcription 3 (Homo sapiens) (UniProt P40763); assay: LTEA_HepaRG_STAT3: Life Technologies and Expression Analysis (LTEA) Assay for Signal transducer and activator of transcription (STAT3) using HepaRG (AID 2283529)
How it was run: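 STAT3 transcript quantified by qRT-PCR against three housekeeping genes (ACTB, GAPDH, POLR2A), fitted both directions relative to DMSO. HepaRG cultures exposed 48 h to eight half-log concentrations, top 100 uM, 0.5% DMSO, serum-free induction medium.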

[9] = read-out: solute carrier (SLCO1B1), SLCO1B1 (gene 10599); assay: LTEA_HepaRG_SLCO1B1: Life Technologies and Expression Analysis (LTEA) Assay for solute carrier (SLCO1B1) using HepaRG (AID 2283530)
How it was run: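 SLCO1B1 transcript levels were quantified by TaqMan qRT-PCR using three housekeeping genes for normalization. This followed 48 h chemical exposure (100 uM top, half-log, 8 points, 0.5% DMSO) of HepaRG liver cells, with gain or loss fitted relative to DMSO.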

[10] = read-out: sulfotransferase 2A1 (SULT2A1), SULT2A1 (gene 6822); assay: LTEA_HepaRG_SULT2A1: Life Technologies and Expression Analysis (LTEA) Assay for sulfotransferase 2A1 (SULT2A1) using HepaRG (AID 2283531)
How it was run: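 Expression change of SULT2A1, by qRT-PCR with three housekeeping-gene normalization, was scored bidirectionally versus DMSO. Cells: differentiated HepaRG, dosed in duplicate for 48 h across 8 points, highest 100 µM, half-log dilution, 0.5% DMSO.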

[11] = read-out: Transforming Growth Factor (TGFA), TGFA (gene 7039); assay: LTEA_HepaRG_TGFA: Life Technologies and Expression Analysis (LTEA) Assay for Transforming Growth Factor (TGFA) using HepaRG (AID 2283532)
How it was run: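 TGFA transcript quantified by qRT-PCR (Fluidigm arrays) against three housekeeping genes, after 48 hours chemical treatment of HepaRG cells. Top concentration 100 uM with half-log dilutions, 8 points, duplicates, 0.5% DMSO.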

[12] = read-out: TIMP1, TIMP1 (gene 7076); assay: LTEA_HepaRG_TIMP1: Life Technologies and Expression Analysis (LTEA) Assay for TIMP1 using HepaRG (AID 2283534)
How it was run: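 Bidirectional change in TIMP1 transcript versus 0.5% DMSO, measured by TaqMan qRT-PCR with three housekeeping genes for normalization. HepaRG human liver cells dosed 48 h in duplicate, top concentration 100 uM with half-log dilutions.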

[13] = read-out: Tumor necrosis factor receptor 1 (TNFRSF1A), TNFRSF1A (gene 7132); assay: LTEA_HepaRG_TNFRSF1A: Life Technologies and Expression Analysis (LTEA) Assay for Tumor necrosis factor receptor 1 (TNFRSF1A) using HepaRG (AID 2283535)
How it was run: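 mRNA measured by qRT-PCR (TaqMan, Fluidigm arrays) against ACTB/GAPDH/POLR2A housekeepers after 48 h chemical exposure of HepaRG cells. Top concentration 100 uM, half-log 8-point series, duplicates; vehicle 0.5% DMSO, both fit directions.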

[14] = read-out: Thyroid Hormone Responsive (THRSP), THRSP (gene 7069); assay: LTEA_HepaRG_THRSP: Life Technologies and Expression Analysis (LTEA) Assay for Thyroid Hormone Responsive (THRSP) using HepaRG (AID 2283536)
How it was run: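 THRSP transcript quantified by Fluidigm qRT-PCR against three housekeeping genes after 48 h chemical exposure of HepaRG cells in serum-free induction medium; eight-point half-log series, top 100 uM, 0.5% DMSO vehicle, duplicate wells.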

[15] = read-out: UDP glucuronosyltransferase (UGT1A1), UGT1A1 (gene 54658); assay: LTEA_HepaRG_UGT1A1: Life Technologies and Expression Analysis (LTEA) Assay for UDP glucuronosyltransferase (UGT1A1) using HepaRG (AID 2283538)
How it was run: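 mRNA induction or loss of UGT1A1, by TaqMan qRT-PCR, in duplicate HepaRG wells after 48 h exposure to half-log dilutions topping at 100 uM; DMSO (0.5%) served as baseline.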

[16] = read-out: UDP glucuronosyltransferase (UGT1A6), UGT1A6 (gene 54578); assay: LTEA_HepaRG_UGT1A6: Life Technologies and Expression Analysis (LTEA) Assay for UDP glucuronosyltransferase (UGT1A6) using HepaRG (AID 2283539)
How it was run: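 Expression was quantified by TaqMan qRT-PCR on Fluidigm arrays with ACTB/GAPDH/POLR2A normalization and bidirectional fitting against 0.5% DMSO. HepaRG cells (~100,000/well) were treated in duplicate for 48 h at eight half-log concentrations up to 100 uM in serum-free induction medium.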

[17] = read-out: X-box binding protein 1 (XBP1), XBP1 (gene 7494); assay: LTEA_HepaRG_XBP1: Life Technologies and Expression Analysis (LTEA) Assay for X-box binding protein 1 (XBP1) using HepaRG (AID 2283540)
How it was run: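 XBP1 transcript by qRT-PCR (housekeeping-normalized: ACTB, GAPDH, POLR2A) after 48 h chemical treatment of HepaRG cells, 8-point half-log series topping at 100 uM, vehicle 0.5% DMSO. Gain and loss of signal fitted relative to DMSO.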

[18] = read-out: Transforming Growth Factor (TGFB1), TGFB1 (gene 7040); assay: LTEA_HepaRG_TGFB1: Life Technologies and Expression Analysis (LTEA) Assay for Transforming Growth Factor (TGFB1) Transporter using HepaRG (AID 2283533)
How it was run: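 TGFB1 transcript measured by qRT-PCR with normalisation to three housekeeping genes (ACTB, GAPDH, POLR2A); human HepaRG line treated in duplicate for 48 hr with an 8-point series topping at 100 uM, 0.5% DMSO vehicle, bidirectionally fitted.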

[19] = read-out: Cellular tumor antigen p53 (Homo sapiens) (UniProt P04637); assay: LTEA_HepaRG_TP53: Life Technologies and Expression Analysis (LTEA) Assay for Tumor Protein P53 (TP53) using HepaRG (AID 2283537)
How it was run: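 Differentiated HepaRG cells in serum-free induction medium exposed 48 h in duplicate to 8 half-log concentrations, top 100 uM, 0.5% DMSO. TP53 mRNA by TaqMan qRT-PCR (Fluidigm), normalized to ACTB, GAPDH, POLR2A; fitted bidirectionally versus DMSO.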

Measured: outcome

Signal transducer and activator of transcription 3 (Homo sapiens), sequence (P40763 whole entry, looked up): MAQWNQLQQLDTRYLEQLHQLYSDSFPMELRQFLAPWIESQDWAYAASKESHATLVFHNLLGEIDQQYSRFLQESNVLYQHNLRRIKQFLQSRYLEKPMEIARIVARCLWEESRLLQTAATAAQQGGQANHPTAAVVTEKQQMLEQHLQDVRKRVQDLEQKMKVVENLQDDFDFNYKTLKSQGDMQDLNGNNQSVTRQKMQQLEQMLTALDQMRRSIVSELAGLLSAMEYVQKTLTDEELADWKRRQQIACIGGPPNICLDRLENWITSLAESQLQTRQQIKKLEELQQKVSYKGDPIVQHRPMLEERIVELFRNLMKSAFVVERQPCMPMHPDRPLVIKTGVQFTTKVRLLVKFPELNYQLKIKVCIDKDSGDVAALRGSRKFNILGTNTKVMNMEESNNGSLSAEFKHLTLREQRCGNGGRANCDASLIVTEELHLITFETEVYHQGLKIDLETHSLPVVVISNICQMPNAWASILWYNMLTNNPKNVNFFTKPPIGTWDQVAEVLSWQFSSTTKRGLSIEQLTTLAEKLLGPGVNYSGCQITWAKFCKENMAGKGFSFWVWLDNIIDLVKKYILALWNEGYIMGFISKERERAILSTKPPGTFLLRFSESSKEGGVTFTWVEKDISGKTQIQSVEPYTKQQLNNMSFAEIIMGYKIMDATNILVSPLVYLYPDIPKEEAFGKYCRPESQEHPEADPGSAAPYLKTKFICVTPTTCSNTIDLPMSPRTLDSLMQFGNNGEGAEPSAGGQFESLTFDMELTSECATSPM
Nuclear factor erythroid 2-related factor 2 (Homo sapiens), sequence (Q16236 whole entry, looked up): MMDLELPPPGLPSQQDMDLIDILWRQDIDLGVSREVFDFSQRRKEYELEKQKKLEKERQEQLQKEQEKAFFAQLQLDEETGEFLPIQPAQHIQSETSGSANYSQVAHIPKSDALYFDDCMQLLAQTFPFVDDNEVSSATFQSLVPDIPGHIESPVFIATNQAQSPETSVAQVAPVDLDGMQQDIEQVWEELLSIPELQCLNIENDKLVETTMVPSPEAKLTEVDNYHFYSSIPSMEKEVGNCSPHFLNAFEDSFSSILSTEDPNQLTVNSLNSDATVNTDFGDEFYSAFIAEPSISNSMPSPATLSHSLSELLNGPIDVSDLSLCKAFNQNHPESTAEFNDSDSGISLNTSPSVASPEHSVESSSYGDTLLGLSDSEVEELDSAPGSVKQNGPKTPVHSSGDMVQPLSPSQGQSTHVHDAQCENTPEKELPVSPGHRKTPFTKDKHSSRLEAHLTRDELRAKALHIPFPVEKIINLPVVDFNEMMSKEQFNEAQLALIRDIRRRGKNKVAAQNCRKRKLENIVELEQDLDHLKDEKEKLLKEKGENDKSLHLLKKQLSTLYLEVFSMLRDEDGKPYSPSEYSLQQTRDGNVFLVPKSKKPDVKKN
Cellular tumor antigen p53 (Homo sapiens), sequence (P04637 whole entry, looked up): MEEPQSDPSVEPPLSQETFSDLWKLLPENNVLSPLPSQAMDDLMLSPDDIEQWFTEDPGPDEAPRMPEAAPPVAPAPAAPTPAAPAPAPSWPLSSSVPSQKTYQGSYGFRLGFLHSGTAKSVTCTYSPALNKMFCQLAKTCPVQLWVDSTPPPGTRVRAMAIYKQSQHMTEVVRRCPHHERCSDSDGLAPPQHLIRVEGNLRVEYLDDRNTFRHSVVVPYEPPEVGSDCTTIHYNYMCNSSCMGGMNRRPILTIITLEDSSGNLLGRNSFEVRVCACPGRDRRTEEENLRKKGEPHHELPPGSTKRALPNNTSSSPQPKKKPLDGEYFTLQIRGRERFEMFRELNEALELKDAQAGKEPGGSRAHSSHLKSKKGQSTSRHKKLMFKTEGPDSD

O=C(O)c1cccc(C(=O)O)c1
not listed: [18] | [19]
inactive: all other assays above

CCOc1ccc2[nH]cc(C(=O)NCc3ccccc3)c(=O)c2n1
not listed: [11] | [14] | [19]
inactive: all other assays above

O=c1[nH]cnc2c1ncn2[C@H]1CC[C@@H](CO)O1
not listed: [11] | [14] | [19]
inactive: all other assays above

C=CN1CCCC1=O
not listed: [11] | [14]
inactive: all other assays above
